In PubChem BioAssay:
Inconclusive results are not listed. Calls of active or inactive are those of the source.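 The calls were made as follows, unless noted: active = growth inhibition above 25% in both replicates, a cutoff set 3 SD above the mean; inconclusive = above 25% in only one replicate; inactive = the rest.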

Assays:
[1] = Her2 expression decrease, cell viability multiplex – SKBR3 breast tumor cells, AlphaScreen, ATP viability, primary screen (AID 461;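 active = Her2 level under about 52% in both replicate screens, with viability over 70% of control, limit read from the data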;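 as to Her2 level: lower value means less Her2 protein in the cells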;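 as to viability: percent of carrier control wells set as 100% viability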); details: SKBR3 Her2 protein level, 18-24 h, measured here: SKBR3 viability, ATP luminescence, at 10 µM
[2] = target: Receptor tyrosine-protein kinase erbB-2 (Homo sapiens) (UniProt P04626); experiment: as above; details: 18-24 h, at 10 µM, stronger effect = lower value
[3] = reduced viability of SK-BR-3 breast cancer cells – cell-based, 24 h, human, pilot screen (AID 572;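 active = viability at or below 10% of carrier control in both of two separate runs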;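 also: compound exposure lasted between 18 and 24 h rather than exactly 24 h; 100% = carrier-treated control wells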); details: SK-BR-3 viability, CellTiter-Glo luminescence, at 10 µM, stronger effect = lower value
[4] = HUVEC growth inhibition – cell-based, human, primary screen (AID 575;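 active = viability at or below 30% in both replicate assays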;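 also: 100% = median of untreated cell wells with 0.1% DMSO on each plate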); details: HUVEC proliferation, CellTiter-Glo luminescence, 72 h; at 10 µM; stronger effect = lower value
[5] = H69AR cell proliferation blockers – human, duplicate replicates, primary screen (AID 580;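 active = viability at or under a set limit in both replicates, limit being median viability minus 3 SD, cut at about 48% in these data, passing the limit was not always enough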;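 also: 100% = mean luminescence of untreated wells and 0% = no signal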); details: H69AR lung tumor cells viability, ATP luminescence, 72 h; at 10 µM; stronger effect = lower value
[6] = MRP1 drug-resistance reversers in H69AR cells – cell-based, doxorubicin co-treatment, pilot screen (AID 601;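 active = viability loss from added drug above about 55%, and viability with drug at most 40%, in both replicates, limit read from the data, passing the limit was not always enough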); details: CellTiter-Glo, 72 h, at 10 µM; for differential viability (reversal): stronger effect = higher value
[7] = yeast transport mutant growth inhibition pilot in 384-well plates, post-Golgi transport modulator project (AID 636; in the data active = inhibition above about 31%); details: absorbance 615 nm, about 18 h, stronger effect = higher value
[8] = growth suppression of yeast trafficking mutant, preliminary HTS, modulators of trafficking downstream of Golgi apparatus project, 1536-format plate, OD 615 nm (AID 637; in the data active = inhibition above about 30%); details: yeast transport mutant growth, absorbance 615 nm, 18 h; stronger effect = higher value
[9] = S. cerevisiae growth inhibition in permissive medium (OD615), pilot counter-assay for S. cerevisiae lifespan shortening project, permissive growth control (AID 705); details: OD615, 24 h, at 10 µM, stronger effect = higher value
[10] = S. cerevisiae growth inhibition in restrictive medium, OD615, pilot screen, restrictive growth control, yeast lifespan reduction project (AID 706;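 active = growth inhibition above a set limit, 3 SD over mean compound inhibition, in both replicates, cut at about 43% in these data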;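 also: modified DeaD lifespan yeast strain shifted to restrictive glucose medium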); details: OD615, 48 h, at 10 µM, stronger effect = higher value
[11] = doxorubicin toxicity protection in MRP-1 cells – H69AR cells, CellTiter-Glo, duplicate, MRP-1 activator project, pilot screen (AID 807;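 active = viability increase at or above a cutoff of the median across tested compounds plus 3 SD, cut at about 8.5% in these data, passing the limit was not always enough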;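 also: compound pretreatment 18-22 h then 72 h combined with doxorubicin; 0% = doxorubicin alone and 100% = vehicle without doxorubicin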); details: H69AR viability with doxorubicin, CellTiter-Glo luminescence; at 10 µM; stronger effect = higher value
[12] = viability of HCT116 without oncogenic beta-catenin – human colon tumor cells, pilot screen (AID 823;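 active = cell viability at or below a set limit in both duplicate runs, the limit being the all-compound median minus 4 SD, cut at about 23% in these data, passing the limit was not always enough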;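 also: 0% = wells killed by 20 µM Hyamine and 100% = untreated DMSO cell wells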); details: HCT116 beta-catenin knockout viability, CellTiter-Glo, 60 h; at 10 µM; stronger effect = lower value
[13] = viability of PTEN-null HCT116 cells – cell-based, HCT116 clonal line, CellTiter-Glo, pilot screen (AID 824;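 active = viability at or below 27.92% in each of two runs, the all-compound median minus 4 SD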;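 also: 0% = 20 µM Hyamine control and 100% = vehicle cell control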); details: HCT116 PTEN-deleted viability, 60 h, at 10 µM, stronger effect = lower value
[14] = RAM pathway blockade in budding yeast – dse1pr::URA3 reporter, 5-FOA selection, pilot screen (AID 869;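 active = inhibition over a set limit, the all-compound mean plus 3 SD, in both replicate runs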;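 also: 0% = DMSO wells with no growth and 100% = 10 µM 1-NA-PP1 with full growth; RAM network block rescues cells from 5-FOA so hits raise OD615 growth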); details: S. cerevisiae dse1pr::URA3 5-FOA growth, OD615, 2 d; at 10 µM; stronger effect = higher value; strain carries analog-sensitive mutant Cbk1 kinase
[15] = RAM signaling pathway blockade in yeast – S. cerevisiae, Pdr1DBD-CYC8 efflux-inhibited sensitized strain, primary screen (AID 1298;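 active = RAM network inhibition above 8.4% in each of two replicates, 3 SD over the compound average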;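 also: 0% = DMSO untreated cells without growth and 100% = 10 µM 1-NA-PP1 full growth; higher means more yeast growth rescued from 5-FOA killing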); details: S. cerevisiae cbk1-as DSE1-URA3 strain, 5-FOA growth OD615, 2 d; at 50 µM; stronger effect = higher value
[16] = H69AR cells + 2 uM doxorubicin, measured here: viability with 2 uM doxorubicin, stronger effect = lower value
[17] = H69AR cells, compound alone cytotoxicity

Chain of Receptor tyrosine-protein kinase erbB-2 (Homo sapiens) (P04626 whole entry, looked up): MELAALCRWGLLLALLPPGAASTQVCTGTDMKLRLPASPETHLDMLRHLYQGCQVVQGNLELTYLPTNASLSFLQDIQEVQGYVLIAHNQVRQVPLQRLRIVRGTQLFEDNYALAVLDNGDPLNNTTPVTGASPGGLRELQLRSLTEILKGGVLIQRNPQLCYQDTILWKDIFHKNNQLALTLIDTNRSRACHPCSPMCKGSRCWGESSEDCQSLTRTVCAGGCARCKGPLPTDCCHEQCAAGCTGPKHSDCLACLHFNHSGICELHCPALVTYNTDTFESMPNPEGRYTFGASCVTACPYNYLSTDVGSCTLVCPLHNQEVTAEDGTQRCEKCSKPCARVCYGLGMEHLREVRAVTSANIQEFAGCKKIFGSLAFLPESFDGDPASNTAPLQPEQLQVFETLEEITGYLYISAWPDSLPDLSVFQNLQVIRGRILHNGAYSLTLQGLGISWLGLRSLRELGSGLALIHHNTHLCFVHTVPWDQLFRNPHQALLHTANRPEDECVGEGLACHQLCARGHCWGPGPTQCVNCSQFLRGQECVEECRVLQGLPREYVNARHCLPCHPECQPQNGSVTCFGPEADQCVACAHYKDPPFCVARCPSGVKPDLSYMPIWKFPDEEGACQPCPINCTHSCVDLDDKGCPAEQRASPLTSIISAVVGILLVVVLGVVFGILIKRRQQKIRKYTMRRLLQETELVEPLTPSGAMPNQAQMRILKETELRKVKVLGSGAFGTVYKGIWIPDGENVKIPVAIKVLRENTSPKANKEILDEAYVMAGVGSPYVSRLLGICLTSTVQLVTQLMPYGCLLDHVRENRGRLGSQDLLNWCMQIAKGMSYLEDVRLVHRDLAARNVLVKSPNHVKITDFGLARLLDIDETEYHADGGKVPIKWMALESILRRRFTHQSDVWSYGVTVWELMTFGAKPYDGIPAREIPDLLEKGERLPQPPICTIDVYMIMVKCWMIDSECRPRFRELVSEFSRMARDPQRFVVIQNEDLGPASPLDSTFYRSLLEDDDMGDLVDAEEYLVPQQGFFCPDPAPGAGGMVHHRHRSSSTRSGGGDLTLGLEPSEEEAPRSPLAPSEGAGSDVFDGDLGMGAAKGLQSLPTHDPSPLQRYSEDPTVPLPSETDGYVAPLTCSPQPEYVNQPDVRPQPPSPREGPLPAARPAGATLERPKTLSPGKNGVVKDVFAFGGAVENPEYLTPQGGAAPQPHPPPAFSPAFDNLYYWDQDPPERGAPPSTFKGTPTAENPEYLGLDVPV

## CCOc1ccccc1NC(=O)CC1Nc2cc(C)c(C)cc2NC1=O (stereo not drawn)
[1]
  viability: 80.5%
[2]
  Her2 level: 82% (inactive)
[3]
  viability: 80.5% (inactive)
[4]
  viability: 68.7% (inactive)
[5]
  viability: 59.2% (inactive)
[6]; H69AR cells + 2 uM doxorubicin
  differential viability (reversal): -25.8% (inactive)
[6]; [16]
  viability: 85%
[6]; [17]
  viability: 59.2%
[7]
  inhibition: -1.67% (inactive)
[8]
  inhibition: -5.5% (inactive)
[9]
  growth inhibition: -16.7% (inactive)
[10]
  growth inhibition: -12.1% (inactive)
[11]
  viability increase: -5.9% (inactive)
[12]
  viability: 77.5% (inactive)
[13]
  viability: 77.8% (inactive)
[14]
  inhibition: 0.04% (inactive)
[15]
  RAM network inhibition: 5.85% (inactive)

## CC12CN3CC(C)(CN(C1)C3c1ccc(Cl)cc1Cl)C2=O (stereo not drawn)
[1]
  viability: 97%
[2]
  Her2 level: 102% (inactive)
[3]
  viability: 97% (inactive)
[4]
  viability: 101% (inactive)
[5]
  viability: 80.9% (inactive)
[6]; H69AR cells + 2 uM doxorubicin
  differential viability (reversal): -7.23% (inactive)
[6]; [16]
  viability: 88.2%
[6]; [17]
  viability: 80.9%
[7]
  inhibition: -2.67% (inactive)
[8]
  inhibition: -3% (inactive)
[9]
  growth inhibition: -17.2% (inactive)
[10]
  growth inhibition: -1.12% (inactive)
[11]
  viability increase: -2.71% (inactive)
[12]
  viability: 93.4% (inactive)
[13]
  viability: 95.3% (inactive)
[14]
  inhibition: 1.56% (inactive)
[15]
  RAM network inhibition: -0.11% (inactive)

## COc1ccccc1CNC(=O)C1CCC(CNc2c(N3CCOCC3)c(=O)c2=O)CC1 (stereo not drawn)
[1]
  viability: 90.5%
[2]
  Her2 level: 126% (inactive)
[3]
  viability: 90.5% (inactive)
[4]
  viability: 86.7% (inactive)
[5]
  viability: 105% (inactive)
[6]; H69AR cells + 2 uM doxorubicin
  differential viability (reversal): 12% (inactive)
[6]; [16]
  viability: 92.8%
[6]; [17]
  viability: 105%
[7]
  inhibition: 1.03% (inactive)
[8]
  inhibition: 3% (inactive)
[9]
  growth inhibition: -3.5% (inactive)
[10]
  growth inhibition: 8.34% (inactive)
[11]
  viability increase: 0.11% (inactive)
[12]
  viability: 101% (inactive)
[13]
  viability: 104% (inactive)
[14]
  inhibition: 1.35% (inactive)
[15]
  RAM network inhibition: 3.53% (inactive)

## O=C(CSc1ccc2nnc(-c3ccccc3)n2n1)N1CCN(c2ccccc2)CC1
[1]
  viability: 93.5%
[2]
  Her2 level: 114% (inactive)
[3]
  viability: 93.5% (inactive)
[4]
  viability: 77.9% (inactive)
[5]
  viability: 83.8% (inactive)
[6]; H69AR cells + 2 uM doxorubicin
  differential viability (reversal): -9.57% (inactive)
[6]; [16]
  viability: 93.4%
[6]; [17]
  viability: 83.8%
[7]
  inhibition: -0.13% (inactive)
[8]
  inhibition: 7.67% (inactive)
[9]
  growth inhibition: -0.235% (inactive)
[10]
  growth inhibition: 8.33% (inactive)
[11]
  viability increase: -3.49% (inactive)
[12]
  viability: 101% (inactive)
[13]
  viability: 93.8% (inactive)
[14]
  inhibition: 0.38% (inactive)
[15]
  RAM network inhibition: 0.93% (inactive)

## CC(C(=O)N1CC2(C)CC1CC(C)(C)C2)N1C(=O)c2ccccc2C1=O (stereo not drawn)
[1]
  viability: 84%
[2]
  Her2 level: 101% (inactive)
[3]
  viability: 84% (inactive)
[4]
  viability: 101% (inactive)
[5]
  viability: 98.1% (inactive)
[6]; H69AR cells + 2 uM doxorubicin
  differential viability (reversal): 16.8% (inactive)
[6]; [16]
  viability: 81.3%
[6]; [17]
  viability: 98.1%
[7]
  inhibition: -7.07% (inactive)
[8]
  inhibition: 0.32% (inactive)
[9]
  growth inhibition: -13.3% (inactive)
[10]
  growth inhibition: -0.265% (inactive)
[11]
  viability increase: -3.98% (inactive)
[12]
  viability: 82.1% (inactive)
[13]
  viability: 83.5% (inactive)
[14]
  inhibition: 0.545% (inactive)
[15]
  RAM network inhibition: 4.35% (inactive)

## O=C(Nc1nnc(N2CCCCCC2)s1)c1cc(-c2ccc(Br)cc2)on1
[1]
  viability: 97%
[2]
  Her2 level: 106% (inactive)
[3]
  viability: 97% (inactive)
[4]
  viability: 99.2% (inactive)
[5]
  viability: 99.6% (inactive)
[6]; H69AR cells + 2 uM doxorubicin
  differential viability (reversal): 13.1% (inactive)
[6]; [16]
  viability: 86.4%
[6]; [17]
  viability: 99.6%
[7]
  inhibition: -5.13% (inactive)
[8]
  inhibition: 3.67% (inactive)
[9]
  growth inhibition: -14.6% (inactive)
[10]
  growth inhibition: -7.24% (inactive)
[11]
  viability increase: 2.89% (inactive)
[12]
  viability: 99.1% (inactive)
[13]
  viability: 95.2% (inactive)
[14]
  inhibition: 1.98% (inactive)
[15]
  RAM network inhibition: 9.45% (inactive)

## COc1cc2c(cc1OC)C(c1ccc(C)o1)CC(=O)N2 (stereo not drawn)
[1]
  viability: 81.5%
[2]
  Her2 level: 87.5% (inactive)
[3]
  viability: 81.5% (inactive)
[4]
  viability: 86.2% (inactive)
[5]
  viability: 89.4% (inactive)
[6]; H69AR cells + 2 uM doxorubicin
  differential viability (reversal): 9.42% (inactive)
[6]; [16]
  viability: 80%
[6]; [17]
  viability: 89.4%
[7]
  inhibition: -0.13% (inactive)
[8]
  inhibition: 4.33% (inactive)
[9]
  growth inhibition: -3.98% (inactive)
[10]
  growth inhibition: 1.56% (inactive)
[11]
  viability increase: -4.72% (inactive)
[12]
  viability: 80% (inactive)
[13]
  viability: 78.2% (inactive)
[14]
  inhibition: 1.21% (inactive)
[15]
  RAM network inhibition: 0.73% (inactive)

## CCOC(=O)CSc1nnc(Cn2c(=O)sc3ccccc32)n1C
[1]
  viability: 96%
[2]
  Her2 level: 94% (inactive)
[3]
  viability: 96% (inactive)
[4]
  viability: 87% (inactive)
[5]
  viability: 96.7% (inactive)
[6]; H69AR cells + 2 uM doxorubicin
  differential viability (reversal): 11.1% (inactive)
[6]; [16]
  viability: 85.5%
[6]; [17]
  viability: 96.7%
[7]
  inhibition: 3.33% (inactive)
[8]
  inhibition: -2.5% (inactive)
[9]
  growth inhibition: 1.56% (inactive)
[10]
  growth inhibition: 7.89% (inactive)
[11]
  viability increase: 1.76% (inactive)
[12]
  viability: 107% (inactive)
[13]
  viability: 106% (inactive)
[14]
  inhibition: 0.27% (inactive)
[15]
  RAM network inhibition: 3.51% (inactive)

## CN1CCN(CC(=O)N2c3ccccc3C(C)(c3ccccc3)CC2(C)C)CC1 (stereo not drawn)
[1]
  viability: 87%
[2]
  Her2 level: 103% (inactive)
[3]
  viability: 87% (inactive)
[4]
  viability: 78.8% (inactive)
[5]
  viability: 65.8% (inactive)
[6]; H69AR cells + 2 uM doxorubicin
  differential viability (reversal): -31.3% (inactive)
[6]; [16]
  viability: 97.1%
[6]; [17]
  viability: 65.8%
[7]
  inhibition: -0.38% (inactive)
[8]
  inhibition: 2% (inactive)
[9]
  growth inhibition: -9.57% (inactive)
[10]
  growth inhibition: -2.67% (inactive)
[11]
  viability increase: -6.54% (inactive)
[12]
  viability: 49.1% (inactive)
[13]
  viability: 50.7% (inactive)
[14]
  inhibition: 0.685% (inactive)
[15]
  RAM network inhibition: 1.99% (inactive)
